# Pol eta inh-1: DNA polymerase eta (human) inhibition | Potency, µM (titrated, usually from 114 µM), without a hit: at the highest dose activity change, negative = inhibition, most hits filed as inhibitors | AID 588591 | 390,000 compounds, 1.2% hits | recombinant Pol eta, fluorescent DNA replication assay | Q9Y253; further: potency means the concentration at half of the fitted maximal effect; on the % scale 0 is the no-effect control and ±100 the full control effect
#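 Fluorescent replication assay: 50 nM final substrate added after a 15 min room-temperature compound preincubation with 10 nM enzyme. Signal taken at 0 min and again at 10 min.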
# Pol iota inh: inhibitors of human DNA polymerase iota | Q9UNA4 | Pol iota fluorescent replication assay, 10 min | Potency, µM (top dose mostly 115 µM), for the others: top-dose activity, negative = inhibition, most hits filed as inhibitors | 390,000 compounds, 1% hits | AID 588590; further: potency means the concentration at half of the fitted maximal effect
# Target sequence (Q9UNA4 whole entry, looked up): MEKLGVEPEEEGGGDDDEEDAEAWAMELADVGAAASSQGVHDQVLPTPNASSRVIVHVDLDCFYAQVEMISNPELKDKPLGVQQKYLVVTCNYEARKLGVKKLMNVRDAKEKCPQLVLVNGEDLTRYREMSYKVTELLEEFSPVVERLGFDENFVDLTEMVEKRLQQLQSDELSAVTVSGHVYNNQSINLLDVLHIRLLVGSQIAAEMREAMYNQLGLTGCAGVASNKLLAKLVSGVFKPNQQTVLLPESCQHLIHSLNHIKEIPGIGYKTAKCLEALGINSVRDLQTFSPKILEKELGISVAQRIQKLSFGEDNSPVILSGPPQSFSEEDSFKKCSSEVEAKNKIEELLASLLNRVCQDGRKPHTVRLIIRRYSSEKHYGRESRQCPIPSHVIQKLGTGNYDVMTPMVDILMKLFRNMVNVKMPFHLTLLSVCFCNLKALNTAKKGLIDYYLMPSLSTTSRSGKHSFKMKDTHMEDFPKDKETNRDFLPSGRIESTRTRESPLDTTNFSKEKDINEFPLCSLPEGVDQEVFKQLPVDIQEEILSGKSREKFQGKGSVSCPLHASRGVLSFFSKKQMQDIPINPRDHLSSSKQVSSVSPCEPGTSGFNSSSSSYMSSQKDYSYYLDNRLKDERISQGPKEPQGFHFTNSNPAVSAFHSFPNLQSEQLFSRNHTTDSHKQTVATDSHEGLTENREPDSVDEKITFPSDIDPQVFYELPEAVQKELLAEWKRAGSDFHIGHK
#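 Pol iota at 10 nM preincubated 15 min with compounds at room temperature; reaction started with fluorescent substrate, 50 nM final. Fluorescence read kinetically at 0 and 10 min; buffer-only wells as negative control.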
# WRN inhibitor: inhibitors of human WRN helicase. Q14191. WRN helicase unwinding, fluorescent forked duplex, kinetic. Potency, µM (series often up to 114 µM), for inactives: at the top dose activity change, negative = inhibition, most hits filed as inhibitors. 360,000 compounds, 0.46% hits; further: potency means the concentration at half of the fitted maximal effect; on the % scale 0 is the no-effect control and ±100 the full control effect; nearly all actives have a fitted effect of over 55% in size
#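 Enzyme (20 nM final) and test compound sit together 15 min at room temperature before substrate addition. Substrate is a single-forked duplex oligonucleotide (100 nM) labelled with fluorophore and quencher, with 2 mM ATP; helicase unwinding raises red fluorescence, read kinetically.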
# Pol beta inh: DNA polymerase beta (human) inhibition. P06746. Potency, µM (doses to about 114 µM), without a hit: at the top dose activity change, negative = inhibition, most hits filed as inhibitors. Pol beta primer extension/strand displacement, fluorescence kinetic. 340,000 compounds, 1.3% hits; further: potency means the concentration at half of the fitted maximal effect; on the % scale 0 is the no-effect control and ±100 the full control effect
#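 Homogeneous kinetic assay of primer extension and strand displacement by 10 nM Pol beta, preincubated 15 min at room temperature with compound before 50 nM substrate (final) was added. Read at 0 and 10 min; four-parameter Hill fit.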
# Pol kappa inh-1: blocks human DNA polymerase kappa activity; Q9UBT6; purified Pol kappa, fluorescent DNA synthesis assay, 10 min; Potency, µM (series often up to 107 µM), for inactives: top-dose activity, negative = inhibition, usual class: inhibitors; 400,000 compounds, 0.53% hits; further: potency means the concentration at half of the fitted maximal effect; on the % scale 0 is the no-effect control and ±100 the full control effect
#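 Kinetic fluorescence readout at 0 and 10 min followed reaction start with substrate at 50 nM final. Beforehand, enzyme (10 nM Pol kappa) stood 15 min with compound at room temperature; buffer-only wells were negative controls.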
# FEN1 inhibitor: blocks human flap endonuclease 1; P39748; Recombinant FEN1 flap cleavage, fluorescence, 15 min; Potency, µM (series often up to 114 µM), for inactives: at the highest dose activity change, negative = inhibition, usual class: inhibitors; 390,000 compounds, 0.35% hits; AID 588795; further: potency means the concentration at half of the fitted maximal effect; on the % scale 0 is the no-effect control and ±100 the full control effect; nearly all actives have a fitted effect of over 65% in size
#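 Enzyme 10 nM, 15 min RT preincubation with compound; start with substrate 50 nM final; reads at 0 and 15 min; qHTS titration, four-parameter Hill fit.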
# BAZ2B confirm: inhibits human BAZ2B bromodomain, hit validation | shares compounds with Pol kappa inh-1 | AlphaScreen BAZ2B / biotin-H3K14Ac peptide displacement | Potency, µM, most hits filed as inhibitors | 25 compounds, 100% hits | AID 588809; calls by dose curve
# BAZ2B bead ctr: AlphaScreen signal interference, BAZ2B hit counter-screen. AlphaScreen biotin-His6 peptide bead counterscreen, signal decrease. AID 588859. Potency, µM (top dose mostly 57.1 µM), for inactives: at the top dose activity change, negative = inhibition, hits mostly inhibitors. shares compounds with Pol kappa inh-1. 25 tested, under 10 active;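 active means clear concentration-dependent signal drop in the bead assay lacking the target, so a primary-screen artifact; inconclusive means weak, partial or single-dose response; inactive means no response, so a real primary hit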
# TbPGK inh: blocks T. brucei phosphoglycerate kinase | shares compounds with Pol kappa inh-1 | TbPGK coupled GAPDH assay, Kinase-Glo luminescence | Potency, µM (doses to about 57.5 µM), for the others: top-dose activity change, negative = inhibition, most hits filed as inhibitors | 500 compounds, 79% hits; further: potency means the concentration at half of the fitted maximal effect; on the % scale 0 is the no-effect control and ±100 the full control effect; nearly all actives have a fitted effect of over 65% in size
# POLI cherry-pick: Human Pol iota inhibitor confirmatory assay; shares compounds with Pol kappa inh-1; Pol iota primer extension, TAMRA/BHQ fluorescence; Potency, µM, usual class: inhibitors; 1,500 compounds, 77% hits; AID 720496; further: potency means the concentration at half of the fitted maximal effect
# GALK confirm: confirmation of human galactokinase (GALK) inhibitors. Potency, µM (top dose mostly 115 µM), for the others: at the top dose activity, negative = inhibition, actives largely listed as inhibitors. shares compounds with Pol eta inh-1. 150 compounds, 70% hits. purified GALK, Kinase-Glo ATP depletion luminescence
# GALK redox cs: generates H2O2 by redox cycling, flagging GALK artifacts. shares compounds with Pol eta inh-1. Phenol red-HRP H2O2 redox cycling, absorbance 600 nm. Potency, µM (titrated, usually from 115 µM), for the others: at the highest dose activity change, negative = H2O2 signal, actives largely listed as inhibitors. 150 compounds, 40% hits. AID 2035
# HEK293 viability: HEK-293 cytotoxicity, GALK inhibitor secondary. shares compounds with Pol eta inh-1. HEK-293 viability, ATP luminescence (CellTiter-Glo), 24/48 h. Potency, µM (titrated, usually from 46.1 µM), inactives show top-dose activity change, negative = cytotoxicity, hits mostly inhibitors. 170 compounds, 10% hits. AID 2547; further: potency means the concentration at half of the fitted maximal effect; on the % scale 0 is the no-effect control and ±100 the full control effect
# Pol kappa inh-2: confirmation of human DNA polymerase kappa inhibitors; shares compounds with Pol eta inh-1; purified Pol-kappa, fluorescent strand-displacement substrate; 920 compounds, 76% hits; AID 720501; Potency, µM, most hits filed as inhibitors; further: potency means the concentration at half of the fitted maximal effect
# Pol eta inh-2: confirmation of human DNA polymerase eta inhibitors; shares compounds with Pol eta inh-1; Pol eta primer extension, TAMRA/BHQ fluorescence, 10 min; Potency, µM, actives largely listed as inhibitors; 2,600 compounds, 64% hits; AID 720502; further: potency means the concentration at half of the fitted maximal effect
# The depositor's hits bear a star; u = inconclusive; x = not tested or not shown; ! = not active in a repeat; [ ] = another dose, or the depositor's remark. Shown are actives, neighbours in structure and some others; about 2.4% of the full set was active somewhere. Unless noted, the call rests on the fitted dose curve; in most records, active means well fitted curve in the direction sought with a large enough effect; inconclusive means small, poorly fitted or top-dose-only effect, or another doubt; inactive means no such curve, though single readings can be large; an effect the other way counts as inactive or inconclusive.
SMILES,Pol eta inh-1,Pol iota inh,WRN inhibitor,Pol beta inh,Pol kappa inh-1,FEN1 inhibitor,POLI cherry-pick,Pol eta inh-2,others
CC(=O)OCOCC(=O)OCO[P+](=O)C(OCOC(C)=O)c1cc([N+](=O)[O-])ccc1Oc1ccc(Br)cc1 (stereo not given),x,x,x,x,4%[19.4 µM],x,x,x,
COc1cccc(N=Nc2c(O)[nH]c(=S)[nH]c2=O)c1,-10%,u,-14%,1%,0%,-21%,x,x,
C=C(C)C(=O)Nc1cccc(C2=NOC3(C2)C[C@@H](C(N)=O)N(C(=O)/C(C)=C/C)C3)c1 (stereo not given in full),2.5µM*,35µM*,u,1.4µM*,20µM*,-20%,30*,6.7*,BAZ2B confirm=4*;BAZ2B bead ctr=-10%;TbPGK inh=u;Pol kappa inh-2=8.4*
CC(C)c1cc2c(c(O)c1O)[C@]1(C(=O)O)CCCC(C)(C)C1CC2 (stereo not given in full),x,x,x,x,-5%[60.1 µM],x,x,x,
CC(=O)c1cccc(NC(=O)c2noc3c2CSc2ccccc2-3)c1,9%,51%,x,5%,8%,3%,x,x,
C[N+](C)(C)CCCl,x,x,x,x,9%[60.1 µM],x,x,x,
CCS(=O)(=O)C1=NN2C(=N)/C(=C\c3ccc(OC(=O)c4ccco4)cc3)C(=O)N=C2S1,u,-2%,-11%,-26%,-18%,17%,x,x,
Cc1ccc(-c2nc3c(=O)n(C)c(=O)nc-3n(C)n2)cc1,x,-123%,x,x,-22%,-17%,1.7*,0.85*,
Cn1ncnc2c(=O)n(C)c(=O)nc1-2,0.71µM*,-72%,-4%[11.6 µM],u,5%,13%,5.3*,5.4*,TbPGK inh=1.5µM*;GALK confirm=1.1µM*;GALK redox cs=0.6µM*;HEK293 viability=3.1µM*
CN1[C@@H]2CC[C@H]1CC(O[C@@H](c1ccccc1)c1ccc(Cl)cc1)C2 (stereo not given in full),x,x,x,x,-13%[19.4 µM],x,x,x,
CC(=O)Nc1ccc(N=Cc2c(O)n(Cc3ccco3)c(=O)[nH]c2=O)cc1,u,45µM*,u,25µM*,u,-33%,60*,76*,Pol kappa inh-2=u
O=C(Cc1ccccc1)OCc1ccccc1,-10%,6%,-4%,x,0%,4%,x,x,
CC(C)c1ccc(N2C(=O)NC(=O)/C(=C/C=C/c3ccco3)C2=O)cc1,11µM*,13µM*,50µM*,32µM*,40µM*,u,75*,30*,
COc1ccc(S(=O)(=O)Nc2ccccc2OC)cc1N=Nc1c(O)[nH]c(=S)[nH]c1=O,22µM*,u,u,x,u,-20%,42*,u,Pol kappa inh-2=42*
Cc1cc(/C=C2\C(=O)NC(=O)N(c3ccc(Cl)cc3)C2=O)c(C)n1C,-6%,-13%,-5%,1%,-19%,-2%,x,x,
CN(C)[C@@H]1C(=O)C(C(N)=O)=C(O)[C@@]2(O)C(=O)C3=C(O)c4c(O)cccc4[C@@](C)(O)C3[C@H](O)C12 (stereo not given in full),32µM*!,13µM*,40µM*!,x,8.9µM*!,16µM*!,u,x,
CCCCn1c(NC(=O)c2ccc(Br)o2)c(C(=O)OCC)c2nc3ccccc3nc21,22µM*,u,u,u,-10%,-16%,42*,19*,
O=c1cc(OCc2ccccc2)cc[nH]1,-19%,53%,4%,x,4%,0%,x,x,BAZ2B confirm=2.2*;BAZ2B bead ctr=10µM*
Cc1cc(OC(=O)N(C)C)nn1C(=O)N(C)C,x,x,x,x,-11%[12 µM],x,x,x,
O=C1NC(=O)N(Cc2ccco2)C(=O)/C1=C/c1cccn1CCOc1ccccc1Cl,14µM*,11µM*,u,25µM*,u,-9%,67*,30*,Pol kappa inh-2=60*
CCOc1ccc(C(=O)Nc2cccc(C(=O)OCc3cc(=O)n4nc(C5CC5)sc4n3)c2)cc1,u,9%,x,-15%,-15%[60.1 µM],19%,x,x,
